Assay results: PubChem BioAssay AID2253 (Southern Research Specialized Biocontainment Screening …, 2010)
Hit rate of the full screen: of about 2,200 compounds, about 1,300 (59%) were called active. No rule for the calls is given here. So high a share suggests a set chosen from earlier hits. The list is a sample of the results. Entries with a potency or affinity are not part of this list.

test: human monocytic cell viability reduction – S. typhimurium screen hits, cytotoxicity control for Salmonella PhoP regulon inhibitors, dose response (AID 2253); details: THP-1 viability, CellTiter-Glo luminescence, 72 h; series mostly up to 50 µM

SMILES | outcome
COC(=O)C1C(=O)C=C(N2CCOCC2)CC1(C)C (stereo not drawn) | inactive
O=c1c2oc3ccccc3c2ncn1Cc1ccc(Cl)cc1 | inactive
CSc1nnc(NC(=O)CCc2ccccc2)s1 | inactive
CN1CCCC(OC(=O)CCCC(=O)OC2CCCN(C)C2)C1 (stereo not drawn) | inactive
O=C(Oc1ccc[nH]c1=O)c1cc([N+](=O)[O-])cc([N+](=O)[O-])c1 | inactive
Cc1ccc2nc(C(F)OC(F)(F)F)[nH]c2c1 (stereo not drawn) | inactive
CC(C)Cc1nc2ccc(N)cc2[nH]1 | inactive
O=C(O)CCC(=O)NCC1OCCc2ccccc21 (stereo not drawn) | inactive
CCn1cc(C(=O)O)c(=O)c2cc(OC)ccc21 | inactive
O=C(CSc1nc2[nH]ncc2c(=O)[nH]1)N1CCCCC1 | inactive
C#CCOc1ccc(Cl)cc1/C=N/O | inactive
CC1CCCCN1Cc1cnc(Cl)s1 (stereo not drawn) | inactive
O=C(N/N=C/c1ccco1)c1cccc(S(=O)(=O)Nc2ccccc2Cl)c1 | inactive
CCN(CC)S(=O)(=O)c1cccc(C(=O)NC(Cc2c[nH]c3ccccc23)c2nnc3n2CCC3)c1 (stereo not drawn) | inactive
CC(=O)Oc1ccc(C(=O)[C@H]2[C@H]3C(=O)N(c4ccc5ccccc5c4)C(=O)[C@H]3[C@@H]3C=CC=NN32)cc1 | inactive
O=C(CSc1nnc2c(Cl)cc(Cl)cn12)NC1CCS(=O)(=O)C1 (stereo not drawn) | inactive
O=C(CSc1nnc(-c2ccccc2)n1-c1ccc(Cl)cc1)NC1CCS(=O)(=O)C1 (stereo not drawn) | inactive
COc1ccc(-c2ccc3c(N)c(C(=O)c4cccc(OC)c4)sc3n2)cc1 | inactive
COc1cccc(-c2nnc(SCC(=O)Nc3ccc(OC)c(OC)c3)n2N)c1 | inactive
COc1ccc(NC(=O)CCNS(=O)(=O)c2ccc3c(c2)CCC(=O)N3)cc1 | inactive
O=c1[nH]c2ccccc2n2c(=S)[nH]nc12 | inactive
CCn1ncc(/C=C/C(=O)NCc2cn(C)nc2C)c1C | inactive
COc1ccc(OC)c(S(=O)(=O)N(C)CC(=O)N2CCc3ccccc3C2)c1 | inactive

SMILES | outcome
COc1ccc(C(=O)N2CCN(C(=O)c3ccco3)CC2)cc1OC | inactive
Nc1nc(CSc2nc3ccccc3[nH]2)nc(N2CCOCC2)n1 | inactive
O=C(NC1CCCC1)c1ccc(Cl)s1 | inactive
Cc1cc(-c2csc(NC(=O)c3ccccc3C(F)(F)F)n2)c(C)n1Cc1ccccc1 | inactive
O=C(OCc1nnc(-c2ccccc2)o1)c1ccc(S(=O)(=O)NCc2ccco2)cc1 | inactive
COC(=O)c1cccc(NC(=O)CCCOc2ccccc2)c1 | inactive
O=C(Cn1nc(Cc2cccnc2)c2ccccc2c1=O)NCc1ccc2c(c1)OCO2 | inactive
COC(=O)c1ccccc1NC(=O)NCc1ccc2c(c1)OCO2 | inactive
CC(C)(C)c1ccc(C2CC2C(=O)N/N=C\c2cc3ccccc3nc2Cl)cc1 (stereo not drawn) | inactive
CCn1c(SCC(=O)N2CCCCC2)nc(O)cc1=O | inactive
CCCc1cc(C(=O)Cc2ccc(C(=O)OCC)o2)c(O)cc1O | inactive
O=C(NCc1cccnc1)c1cc2ccccc2oc1=O | inactive
CCOC(=O)N1CCN(c2nc(C)c3c(n2)CCCC3=O)CC1 | inactive
CCCCn1c(-c2ccccc2)nc2c(=O)n(C)c(=O)[nH]c21 | inactive
CCN(CC)CCNC(=O)c1cn(CC)c2cc(N3CCN(C(=O)c4ccco4)CC3)c(F)cc2c1=O | inactive
O=C1C2CCCN2c2ccc(S(=O)(=O)N3CCOCC3)cc2N1Cc1ccccc1F (stereo not drawn) | inactive
Cc1ccc(Oc2ccc3c(c2)C(=O)N(c2ccc(S(=O)(=O)Nc4nccs4)cc2)C3=O)cc1 | inactive
CCCS(=O)(=O)N1CCCC(C(=O)N2CCN(c3ccccn3)CC2)C1 (stereo not drawn) | inactive
N=c1scc(-c2ccccc2)n1/N=C/c1ccco1 | inactive
CCCCn1c(O)c(C(CC)=Nc2ccc3c(c2)CCC3)c(=O)[nH]c1=O | inactive
Cc1cccc(-n2c(N)cc(=O)[nH]c2=S)c1 | inactive
O=C(O)C1CC=CCC1C(=O)NC12CC3CC(CC(C3)C1)C2 (stereo not drawn) | inactive
COC(=O)c1cc(C#N)c(Oc2ccccc2OC)nc1C | inactive

SMILES | outcome
CN(CCO)Cc1csc2ccc(Br)cc12 | inactive
CCn1c(CNC(=O)c2cccc(C)c2)nc2ccccc21 | inactive
Nc1c(-c2ccccc2)cnn1-c1cccc([N+](=O)[O-])c1 | inactive
Cc1ccc(C)n1-c1cc([N+](=O)[O-])ccc1-n1ccnc1 | inactive
CCOC(=O)c1c(NC(=O)Nc2ccc(C)cc2)sc2c1CCN(C)C2 | inactive
CC(C)(C)C1CCc2c(sc(NC(=O)c3cccs3)c2C(=O)N2CCCCC2)C1 (stereo not drawn) | inactive
NC(=O)c1c(NC(=O)CN2C(=O)CCC2=O)sc2c1CCCCC2 | inactive
C=CCN=C(NC#N)SCc1ccccc1Cl | inactive
O=c1cc(-c2ccc([N+](=O)[O-])cc2)nc2cc(-c3ccc(Cl)cc3)[nH]n12 | inactive
COC(=O)c1ccc2c(=O)n(CCN3CCOCC3)c(SCC(=O)C(C)(C)C)nc2c1 | inactive
N#Cc1ccc(COC(=O)c2ccc3c(=O)[nH]c(CN4CCOCC4)nc3c2)cc1 | inactive
COc1ccc(CN2CCOCC2)cc1Br | inactive
CC(C)Cc1oc(C(=O)O)cc1CN1CCOCC1 | inactive
Cc1ccc(C(=O)Oc2cccc(NC(=O)c3cccs3)c2)cc1S(=O)(=O)N1CCOCC1 | inactive
CCOC(=O)c1c(C)[nH]c(C)c1C(=O)COC(=O)/C=C/c1cccc(F)c1 | inactive
Cc1ccc(OCC(=O)N2CCN(S(=O)(=O)c3ccccc3)CC2)c([N+](=O)[O-])n1 | inactive
CCOC(=O)C(/C=C(\C#N)C(=O)OCC)=C(/N)N1CCN(c2c(C)cccc2C)CC1 | inactive
Cc1ccccc1NC(=S)N(CCCN1CCOCC1)Cc1ccccn1 | inactive
Brc1ccc2nc3c(n2c1)CCCC3 | inactive
CCCCn1c(NCCO)nc2ccccc21 | inactive
Nc1ccc(C(=O)OCc2nc3ccccc3[nH]2)cc1 | inactive
COc1c(F)c(F)cc2c(=O)c(C(=O)O)cn(C3CC3)c12 | inactive
O=C(Cn1nc(C(F)(F)F)c2c1CCCCC2)N1CCOCC1 | inactive

SMILES | outcome
CCCNC(=O)COC(=O)CCC(=O)c1ccc(F)cc1 | inactive
O=C(c1cc2ncc(Br)cn2n1)N1CCOCC1 | inactive
C(=N\N1CCN(C2c3ccccc3-c3ccccc32)CC1)/c1cccs1 | inactive
CCn1cc(C(=O)O)c(=O)c2cnc(N3CCN(C(=S)NC(=O)c4ccc(Cl)cc4)CC3)nc21 | inactive
CCOc1ccc(-c2noc(CCCC(N)=O)n2)cc1OC | inactive
COc1c(N2C[C@@H]3CCCN[C@@H]3C2)c(F)cc2c(=O)c(C(=O)O)cn(C3CC3)c12 | inactive
N/C(=N\OC(=O)Cc1ccc(Cl)cc1)c1cccnc1 | inactive
COc1cccc(N=Cc2c[nH][nH]c2=O)c1 | inactive
Cc1cc2ncn(C3CC(=O)N(Cc4ccc(N5CCCC5=O)cc4)C3=O)c2cc1C (stereo not drawn) | inactive
CC(NC(=O)C1(C)CC1(Br)Br)C(C)(C)C (stereo not drawn) | inactive
CN1/C(=C/C2CC(=O)N(c3cccc4ccccc34)C2=O)C(C)(C)c2ccccc21 (stereo not drawn) | inactive
O=C(OCCN1C(=O)c2ccccc2C1=O)c1ccc(S(=O)(=O)N2CCCCCC2)cc1 | inactive
Cc1ccc(NC(=O)CCN2CCc3ccccc3C2)cc1 | inactive
C/C(=N\NC(=O)c1c(Cl)c(C)nn1C)c1cccc(NC(=O)COc2ccc(Cl)cc2)c1 | inactive
CCCCCC(=O)Nc1ccc2ccccc2c1 | inactive
O=S(=O)(NCc1ccccc1)c1cccc(S(=O)(=O)N2CCOCC2)c1 | inactive
O=C(Nc1ccc2oc(-c3ccc(Cl)c(Cl)c3)nc2c1)c1ncn[nH]1 | inactive
Nc1cc(N)cc(-c2nc3ccccc3[nH]2)c1 | inactive
Nc1nc(N)nc(-c2ccccc2)n1 | inactive
O=C(O)CCc1nn2c3ccccc3n(CCN3CCCCC3)c2nc1=O | inactive
COc1ccc(OCCSc2nnc(-c3ccc(OC)cc3)n2N)cc1 | inactive
C=CCn1c(SCCOc2ccc(OC)cc2)nnc1C(C)NC(=O)c1ccc(OC)cc1 (stereo not drawn) | inactive
CC(O)c1ccc(OCCN(C)c2ccccn2)cc1 (stereo not drawn) | inactive

SMILES | outcome
COC(=O)c1ccc(COC(=O)c2ccccn2)cc1 | inactive
COc1cc(NC(=O)CSc2nnnn2Cc2ccc3c(c2)OCO3)cc(OC)c1 | inactive
Cc1ccc(-n2ncc3c(N4CCN(c5ccccc5)CC4)ncnc32)c(C)c1 | inactive
c1ccc(-c2cnn3nnnc3n2)cc1 | inactive
CCc1c(C)c2cc(Cl)c(O)c(CN(C)C)c2oc1=O | inactive
O=C(CCN1C(=O)c2ccccc2S1(=O)=O)Nc1ccc2c(c1)OCCO2 | inactive
CC(=O)c1c(N2CCN(C(=O)C3CCCO3)CC2)nc(=S)n(-c2ccccc2)c1C (stereo not drawn) | inactive
O=C(Nc1ccc(F)cc1)c1ccccc1F | inactive
COc1ccc(CCNC(=O)c2ccc(CN3CCOCC3)cc2)cc1 | inactive
O=C(CCN1C(=O)COc2ccccc21)NCCN1CCOCC1 | inactive
CC1(C)CC(=O)C(/C=N/c2ncccc2C(=O)O)=C(O)C1 | inactive
O=C(NC(CO)C(O)c1ccc([N+](=O)[O-])cc1)C(Cl)Cl (stereo not drawn) | inactive
Cc1ccc(-n2c(C)cc(-c3csc(N)n3)c2C)cc1 | inactive
Cc1cc(-c2csc(N)n2)c(C)n1C | inactive
Cc1ccccc1NC(=O)c1ccc(-n2cncn2)nc1 | inactive
O=C1C(c2ccc(F)cc2)N(Cc2ccc3c(c2)OCO3)C(=O)CN1C1CCCCCC1 (stereo not drawn) | inactive
C/C(=N\n1nnnc1Nc1ccccc1)c1ccc(N)cc1 | inactive
Nc1ccc(Nc2ccccc2)c(Cl)c1 | inactive
CCn1cc(C(=O)O)c(=O)c2cc(F)c(N3CCN(C(=S)NC(=O)c4ccccc4Cl)CC3)cc21 | inactive
CSCCC(NC(=O)c1cccc(C)c1)C(=O)OCC(=O)NC(=O)c1cccn1C (stereo not drawn) | inactive
COc1ccc(Cl)cc1-c1nc(SCC(N)=O)n[nH]1 | inactive
